# Compound activity from PubChem BioAssay.
# D1 mod: allosteric modulators of human D1 dopamine receptor; 58,000 compounds, 5.9% hits; HEK293 D1, CRE-luciferase, dopamine EC30 potentiation; actives deviate in either direction; B-score at 10 µM;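 active means luminescence count or its row- and column-corrected plate score outside the 99.7% band of the plate's sample wells, on either side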
# Target sequence (P21728 whole entry, looked up): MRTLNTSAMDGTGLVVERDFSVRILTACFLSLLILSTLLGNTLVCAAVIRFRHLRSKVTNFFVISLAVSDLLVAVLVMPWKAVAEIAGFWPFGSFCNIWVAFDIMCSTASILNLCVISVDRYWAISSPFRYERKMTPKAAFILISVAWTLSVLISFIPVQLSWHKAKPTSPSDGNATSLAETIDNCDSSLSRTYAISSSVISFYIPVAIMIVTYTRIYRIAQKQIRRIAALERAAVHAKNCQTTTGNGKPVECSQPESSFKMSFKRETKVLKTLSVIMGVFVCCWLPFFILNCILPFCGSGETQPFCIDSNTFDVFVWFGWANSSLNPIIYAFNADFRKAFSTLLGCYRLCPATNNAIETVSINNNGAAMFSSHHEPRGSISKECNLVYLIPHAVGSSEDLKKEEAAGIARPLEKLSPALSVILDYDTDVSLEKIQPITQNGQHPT
# FXIIa inh mix: factor XIIa (human) inhibition, mixture screen; purified FXIIa, fluorogenic substrate, pooled mixtures; inhibition, % at 5 µM; 62,000 compounds, 0.2% hits;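 further: 0% = enzyme without compound and 100% = no enzyme blank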
# M1 ag: activates the M1 muscarinic receptor; AID 626; 64,000 compounds, 3% hits; CHO-M1 cells, Fluo-4 calcium fluorescence, agonist mode; hits give high values; B-score at 10 µM;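 active means fluorescence rise, raw or as B-score row- and column-corrected plate score, outside the 99.7% band of its plate's samples, either direction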
# DAT uptake mod: modulates human dopamine transporter uptake under cocaine; 110,000 compounds, 1.3% hits; B-score at 10 µM; LLC-PK1 hDAT cells, [14C]-dopamine uptake with cocaine IC80; actives deviate in either direction; AID 449768;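 active means Z score or B-score, a plate-position-corrected score, falls beyond the plate's 99.7% confidence bounds, in either direction; inactive means both scores lie inside the 99.7% bounds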;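 further: scored against the spread of the other compound wells on the same plate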
# M1 antag: antagonists of rat M1 muscarinic receptor. 64,000 compounds, 3.4% hits. CHO-M1 cells, Fluo-4 calcium, ACh EC80 antagonist mode; hits give low values. P08482. AID 628. B-score at 10 µM;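 active means calcium fluorescence response, raw or row-and-column corrected B-score, differing from the plate sample mean either way at a set confidence level, mostly lower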
# FXIa mix inh: blocks human factor XIa in pooled compound mixtures. P03951. purified FXIa, fluorogenic substrate. inhibition, % at 5 µM. 62,000 compounds, 0.19% hits. AID 680;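 further: each value is inhibition by a whole ten-compound pool holding the compound; 0% = enzyme with no mixture and 100% = wells lacking enzyme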
# * hit, by the source's call; . = no result shown. A selection: hits, their analogues and other compounds. The true share with any hit is near 7.4%. Unless noted, no stated cut-off is given here; in the data, active means inhibition above about 20% (passing the limit was not always enough); inactive means the rest.
SMILES,D1 mod,FXIIa inh mix,M1 ag,DAT uptake mod,M1 antag,FXIa mix inh
C[C@@H]1O[C@@H](O[C@H]2C[C@@H](O)[C@]3(CO)[C@H]4[C@H](O)C[C@]5(C)[C@@H](C6=CC(=O)OC6)CC[C@]5(O)[C@@H]4CC[C@]3(O)C2)[C@H](O)[C@H](O)[C@H]1O,.,.,.,-6.6*,.,.
CC(C)C(=O)c1cn(Cc2ccc(C#N)cc2)c2ccccc12,.,.,.,-1.2,.,.
CN1C(=O)C(Cc2cccc3ccccc23)C(=O)N(C)C1=O,-0.0027,8,0.31,-0.97,0.16,2
CCN(CC)C1=NC(=[N+](CC)CC)c2ccccc21,.,.,.,-3*,.,.
N=Cc1c(O)n(-c2cccc(Cl)c2)c(=O)[nH]c1=O,0.75,11,2.5*,-0.66,-0.74,10
Cn1ncnc2c(=O)n(C)c(=O)nc1-2,-6.5*,1,-0.28,-1.2,-0.042,2
CC(CCc1ccccc1)NC(C)C(O)c1ccc(O)cc1 (stereo not drawn),-1.8,-13,-0.045,-1.2,-1.6,7
c1ccc2c(c1)[nH]c1cnccc12,0.098,3,-0.13,-0.43,-0.01,-27
Cc1cccc(CN2CCN(Cc3ccc(Cl)cc3)CC2)c1,.,.,.,-0.2,.,.
Cc1c2ccncc2c(C)c2c1[nH]c1ccccc12,-0.18,6,35*,-0.0073,-0.42,-2
O=C(C(Cc1ccccc1)NS(=O)(=O)c1ccc(F)cc1)N1CCC2(CC1)OCCO2 (stereo not drawn),0.014,-16,1.9,-0.00019,-0.77,-3
Nc1ccccc1C(=O)OCCOc1ccccc1,-4.4*,3,0.76,-0.26,0.31,6
C=CCn1c(O)c(C(C)=NCc2cccnc2)c(=O)[nH]c1=O,0.65,5,-0.45,-0.95,1.6,3
CCC(=NCC1CCCO1)c1c(O)n(-c2ccc(Cl)cc2)c(=O)[nH]c1=O (stereo not drawn),0.19,-16,-0.21,-0.64,0.0062,3
O=C(COc1ccccc1)N1CCN(Cc2c[nH]c3ccccc23)CC1,-0.78,3,-0.37,0.031,-0.34,4
CC1CN=C(Nc2ccccc2)S1 (stereo not drawn),.,.,-0.62,0.13,-0.17,.
Cc1ccc(S(=O)(=O)NC(CC(=O)N2CCC3(CC2)OCCO3)c2ccco2)cc1 (stereo not drawn),0.51,5,0.37,-1.3,1.7,5
CN1CCN(C(=O)COc2ccc(-c3nc4ccccc4s3)cc2)CC1,-4.4*,6,-0.21,1.8,-0.18,6
COc1ccc(C2SCC(=O)Nc3c2c(=O)[nH]n3C2CCCCC2)cc1 (stereo not drawn),.,.,-0.55,-0.0033,0.8,.
CC(C)C/C(=N/O)c1c[nH]c2ccccc12,.,.,.,4.2*,.,.
Cn1c(O)c(C=NCCN2CCN(C(=O)c3ccccc3)CC2)c(=O)n(C)c1=O,-7.4*,9,0.38,-0.74,-0.14,-26
CCCCCCn1c(O)c(C=NC2CCN(Cc3ccccc3)CC2)c(=O)[nH]c1=O,-3*,7,-0.62,-0.18,-1.3,5
CC(C)(C)P(=O)(c1ccncc1)N1CCCC1 (stereo not drawn),-0.16,2,-0.93,6.2*,0.89,7
Oc1ccc(Cl)cc1CN1CCN(Cc2ccccc2)CC1,.,.,.,-0.026,.,.
C[C@H]1O[C@@H](O[C@H]2[C@@H](O)C[C@H](O[C@H]3[C@@H](O)C[C@H](O[C@H]4CC[C@@]5(C)[C@H](CC[C@@H]6[C@@H]5CC[C@]5(C)[C@@H](C7=CC(=O)OC7)CC[C@]65O)C4)O[C@@H]3C)O[C@@H]2C)C[C@H](O)[C@@H]1O,.,.,.,-7.2*,.,.
SMILES,D1 mod,FXIIa inh mix,M1 ag,DAT uptake mod,M1 antag,FXIa mix inh
CC(C)(C)c1ccc(S(=O)(=O)N2CC3CC(C2)c2cccc(=O)n2C3)cc1 (stereo not drawn),.,.,.,2.4*,.,.
O=c1cccc2n1CC1CC2CN(Cc2c(Cl)cccc2Cl)C1 (stereo not drawn),0.47,4,0.14,0.89,-0.0034,5
Cc1cc(OC(=O)CCNC(=O)OC(C)(C)C)c2c3c(c(=O)oc2c1)CCC3,-0.64,-20,7.1*,-0.38,-1.3,5
Cn1c(O)c(C=NCCOc2ccc(Cl)cc2)c(=O)n(C)c1=O,2.5,3,-1.7,2,0.07,8
CC1(C)CC(n2[nH]c(=O)c3c2NC(=O)CSC3c2ccccc2)CCO1 (stereo not drawn),-0.55,.,-1.2,-0.17,0.0022,.
CNCC1(c2ccccc2)CCCC1,.,.,.,-7.4*,.,.
CCCCCn1c(=O)c(C(=O)Nc2ccncc2)c(O)c2ccccc21,-0.12,8,-0.32,.,0.02,7
COC(=O)C1C2c3ccccc3OC1(C)N=c1s/c(=C/c3cn(C)nc3C)c(=O)n12 (stereo not drawn),-4.2*,2,-1,0.47,0.85,6
CC(=O)c1c(C)[nH]c(C(=O)N2CCC3(CC2)OCCO3)c1C,-0.37,3,-0.056,-0.16,0.41,4
COc1ccc(OCC(=O)N2CCN(Cc3c[nH]c4ccccc34)CC2)cc1,-0.38,6,-1.2,4.3*,-0.078,4
CCOP(=O)(OCC)C(O)c1ccc(OC)c(OC)c1 (stereo not drawn),.,.,.,-0.23,.,.
CCOP(=S)(OCC)c1ccc(N(C)C)cc1,-0.5,7,3*,-1.1,-0.38,-2
C=C(C)[C@@]12OC3(c4ccccc4)O[C@@H]1C1[C@@H]4O[C@]4(CO)[C@@H](O)[C@]4(O)C(=O)C(C)=C[C@H]4[C@@]1(O3)[C@H](C)[C@H]2OC(=O)/C=C/C=C/c1ccccc1 (stereo partly drawn),.,.,.,-6.3*,.,.
C=CCn1c(O)c(C(CC)=NCCc2ccccc2)c(=O)[nH]c1=O,.,.,.,-0.62,.,.
Nc1c(C(=O)NCCN2CCOCC2)c2nc3ccccc3nc2n1Cc1ccco1,-0.37,4,6.7*,1.5,-0.0024,-44
CC1=CC(C)C(COC(N)=O)(COC(N)=O)C(C)C1 (stereo not drawn),-1.4*,4,-0.74,-0.06,0.33,0
O=C(N/N=C1/CN2CCC1CC2)c1cc2ccccc2cc1O,.,.,.,-8.2*,.,.
CCC1(CCc2ccncc2)C(=O)NC(=O)NC1=O,.,.,.,0.12,.,.
CCN(CC)CCNCC(=O)Nc1ccc(Cl)cc1C(=O)c1ccccc1,.,.,.,0.63,.,.
CC/C(=C\C=C\[C@@H]1C=C[C@@H]2CCC[C@H]2[C@@H]1C(=O)c1ccc[nH]1)[C@@H]1O[C@@H]([C@@H](C)C(=O)O)CC[C@@H]1C,.,.,.,-4*,.,.
CC(C)COc1ccc(C2(C#N)CC[N+](C)(C)CC2)cc1,.,.,.,-0.011,.,.
O=C(C1CC(c2ccccc2O)=NO1)N1CCC2(CC1)OCCO2 (stereo not drawn),.,.,.,0.18,.,.
